# Test results taken from PMC4552634, “A New Set of Chemical Starting Points with Plasmodium falciparum Transmission-Blocking Potential for Antimalarial Drug Discovery” (PLoS ONE, 2015).
# System: P. falciparum stage V gametocytes
# Design: BacTiter-Glo ATP luminescence viability of purified stage V gametocytes in 384-well plates, per cent inhibition versus DMSO
# Settings: 48 h, 5 µM; inhibitor
# Procedure: Once purified, gametocytes were counted using a Neubauer chamber, and the density was adjusted to 2.5 x 10^5 gametocytes/mL. Fifty μL of the gametocyte suspension (1.25 x 10^4 gametocytes) were added to each well of the 384-well plate containing the compounds, using a Multidrop combi (Thermo Electron Corporation). Plates were shaken for 5 sec to homogenize and then incubated at 37°C for 48 h in an atmosphere of 5% CO2, 5% O2, 90% N2. The ATP level of each well was determined using the BacTiter-Glo reagent (Promega) according to the recommendations of the manufacturer. The BacTiter-Glo assay generates a ‘glow-type’ luminescent signal produced by the luciferase reaction, which consists of mono-oxygenation of luciferin catalyzed by luciferase in the presence of Mg^2+, ATP and molecular oxygen. The luminescence was measured using a plate reader (Victor V, Perkin Elmer). […] The background value was subtracted from every other value of the assay prior to further calculation. The average of 16 replicates of vehicle control (0.5% or 0.1% DMSO) represents 100% of signal. Related to this value, each test concentration was calculated as percentage of control. All the calculations were done using MS Excel software. The compounds which presented inhibition ≥ 90% at 5 μM were progressed to the assay at 1 μM. […]
row,Structure (SMILES),% Inhibition [%]
1,CC[C@H]1CN2CCc3cc(OC)c(OC)cc3[C@@H]2C[C@@H]1C[C@H]1NCCc2cc(OC)c(OC)cc21 [TCMDC-125531],96.47
2,CCC1CN2CCc3cc(OC)c(OC)cc3C2CC1CC1NCCc2cc(OC)c(OC)cc21 (centres unmarked) [TCMDC-125849],100.9
